# Measured values taken from PubChem BioAssay.
# “And” between values parts separate entries of the source, which are not always exact repeats. Identical values can stand only once. Inconclusive results are not listed. The source made the active and inactive calls.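 Rule for the calls, unless noted: active = compounds killing one labelled cell type while sparing the other, by normalised counts and ratio limits, not self-fluorescent; inactive = the rest.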
# Key:
# [1] = differential killing of epithelial or mesenchymal cells, primary screen, imaging, PC-3E GFP, TEM4-18 mCherry, co-culture (AID 1345086); conditions: imaging cell counts, at 1 µM; for red/green cell ratio (normalised): actives lie on both sides, counts scaled to control wells, 1 = unselective;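 for all read-outs here: cells exposed to compound for 72 h before imaging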;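 for red/green cell ratio (normalised): normalised mesenchymal count divided by normalised epithelial count so high means epithelial killing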
# [2] = test system: Aerobactin synthetase IucA (Klebsiella pneumoniae); experiment: IucA aerobactin synthetase inhibitors, biochemical, Tocris library, absorbance (AID 1345561; call rule not given here;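 note: 100% = enzyme without compound and 0% = no enzyme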); conditions: purified IucA enzyme assay, absorbance (OD) read-out; stronger effect = lower value;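 tested at 8 µM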
# [3] = growth inhibition of DIPG glioma cells, dose response, cell-based, SU-DIPG-XIII, MIPE4.0, CellTiter-Glo, qHTS (AID 1347061; cut-off not given, nearly all actives have AC50 up to about 37 µM;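 note: cells exposed to compound for 48 hours before readout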); conditions: SU-DIPG-XIII viability, CellTiter-Glo ATP luminescence
# [4] = growth inhibition of DIPG glioma cells, dose response, cell-based, JHH-DIPG-1, MIPE4.0, CellTiter-Glo, qHTS (AID 1347062; cut-off not given, nearly all actives have AC50 up to about 27 µM;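 for AC50: cells exposed to compound for two days before readout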); conditions: JHH-DIPG-1 viability, CellTiter-Glo ATP luminescence
# [5] = growth inhibition of DIPG glioma cells, dose response, cell-based, SU-DIPG-IV, MIPE4.0, CellTiter-Glo, qHTS (AID 1347063; cut-off not given, nearly all actives have AC50 up to about 30 µM;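 note: compound exposure lasted 48 hours before the viability readout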); conditions: SU-DIPG-IV viability, CellTiter-Glo ATP luminescence
# [6] = growth inhibition of DIPG glioma cells, dose response, cell-based, SU-DIPG-XVII, MIPE5.0, CellTiter-Glo, qHTS (AID 1347060; cut-off not given, nearly all actives have AC50 up to about 26 µM); conditions: SU-DIPG-XVII viability, CellTiter-Glo ATP luminescence
# [7] = growth inhibition of DIPG glioma cells, dose response, cell-based, SU-DIPG-XIII, MIPE5.0, CellTiter-Glo, qHTS (AID 1347064; cut-off not given, nearly all actives have AC50 up to about 23 µM); conditions: SU-DIPG-XIII viability, CellTiter-Glo ATP luminescence
# [8] = measured here: epithelial PC-3E GFP cell survival
# [9] = measured here: mesenchymal TEM4-18 mCherry cell survival
smiles,measurement,setting,value
Nc1ccc(S(=O)(=O)NC(=O)c2ccccc2)cc1,red/green cell ratio (normalised),[1],1.62 (inactive)
same,normalised cell number,[1]; [8],0.9
same,normalised cell number,[1]; [9],1.46
CO[C@@]1(NC(=O)C(C(=O)O)c2ccc(O)cc2)C(=O)N2C(C(=O)O)=C(CSc3nnnn3C)CO[C@@H]21 (stereo not given in full),red/green cell ratio (normalised),[1],0.93 (inactive)
same,normalised cell number,[1]; [8],1.2
same,normalised cell number,[1]; [9],1.11
Nc1ccc(S(=O)(=O)Nc2cnc3ccccc3n2)cc1,red/green cell ratio (normalised),[1],1.03 (inactive)
same,normalised cell number,[1]; [8],1.09
same,normalised cell number,[1]; [9],1.11
CCCCCCCCCCCCCCCCOP(=O)([O-])OCC[N+](C)(C)C,red/green cell ratio (normalised),[1],0.8 (inactive)
same,normalised cell number,[1]; [8],1.32
same,normalised cell number,[1]; [9],1.06
Cc1ccc(C(=O)c2ccc(CC(=O)O)n2C)cc1,red/green cell ratio (normalised),[1],0.9 (inactive)
same,normalised cell number,[1]; [8],1.11
same,normalised cell number,[1]; [9],1
CN(C)CCOC(=O)COc1ccc(Cl)cc1,red/green cell ratio (normalised),[1],0.89 (inactive)
same,normalised cell number,[1]; [8],0.98
same,normalised cell number,[1]; [9],0.87
CCCCCCc1ccc(O)cc1O,red/green cell ratio (normalised),[1],0.84 (inactive)
same,normalised cell number,[1]; [8],1.14
same,normalised cell number,[1]; [9],0.96
CCn1cc(C(=O)O)c(=O)c2cnc(N3CCCC3)nc21,red/green cell ratio (normalised),[1],0.88 (inactive)
same,normalised cell number,[1]; [8],1
same,normalised cell number,[1]; [9],0.88
Oc1cccc(O)c1,red/green cell ratio (normalised),[1],1.34 (inactive)
same,normalised cell number,[1]; [8],0.71
same,normalised cell number,[1]; [9],0.95
Cc1cccc(C(=O)O)c1O,red/green cell ratio (normalised),[1],1 (inactive)
same,normalised cell number,[1]; [8],0.79
same,normalised cell number,[1]; [9],0.79
CCO/C([O-])=N/c1c[n+](N2CCOCC2)no1,red/green cell ratio (normalised),[1],0.9 (inactive)
same,normalised cell number,[1]; [8],1.04
same,normalised cell number,[1]; [9],0.94
CCCCOC(=O)c1ccc(N)cc1,red/green cell ratio (normalised),[1],1.07 (inactive)
same,normalised cell number,[1]; [8],0.97
same,normalised cell number,[1]; [9],1.04
COc1cc2c3cc1Oc1cc(ccc1O)C[C@@H]1c4c(cc(OC)c(O)c4Oc4ccc(cc4)C[C@@H]3N(C)CC2)CC[N+]1(C)C,red/green cell ratio (normalised),[1],0.97 (inactive)
same,normalised cell number,[1]; [8],1.08
same,normalised cell number,[1]; [9],1.05
O=C(O)c1ccc(S(=O)(=O)N(Cl)Cl)cc1,red/green cell ratio (normalised),[1],0.95 (inactive)
same,normalised cell number,[1]; [8],1.13
same,normalised cell number,[1]; [9],1.08
Cc1cc(C(C)(C)C)c(O)c(C(C)(C)C)c1,red/green cell ratio (normalised),[1],0.93 (inactive)
same,normalised cell number,[1]; [8],1.01
same,normalised cell number,[1]; [9],0.94
CC(C(=O)O)c1ccc(C(=O)c2cccs2)cc1 (stereo not given),red/green cell ratio (normalised),[1],1.06 (inactive)
same,normalised cell number,[1]; [8],0.96
same,normalised cell number,[1]; [9],1.02
O=C(O)CCC(=O)Nc1ccc(S(=O)(=O)Nc2nccs2)cc1,red/green cell ratio (normalised),[1],1.01 (inactive)
same,normalised cell number,[1]; [8],1.11
same,normalised cell number,[1]; [9],1.13
CCC(=O)c1c(O)cc(O)cc1O,red/green cell ratio (normalised),[1],0.9 (inactive)
same,normalised cell number,[1]; [8],1.06
same,normalised cell number,[1]; [9],0.96
CCCCN(CCCC)CCCOC(=O)c1ccc(N)cc1,red/green cell ratio (normalised),[1],1.16 (inactive)
same,normalised cell number,[1]; [8],1.04
same,normalised cell number,[1]; [9],1.2
CCOC(N)=O,red/green cell ratio (normalised),[1],1.16 (inactive)
same,normalised cell number,[1]; [8],0.95
same,normalised cell number,[1]; [9],1.1
NCCCC(=O)O,red/green cell ratio (normalised),[1],0.83 (inactive)
same,normalised cell number,[1]; [8],1.17
same,normalised cell number,[1]; [9],0.97
Nc1c(Br)cc(Br)cc1CNC1CCC(O)CC1 (stereo not given),red/green cell ratio (normalised),[1],0.72 (inactive)
same,normalised cell number,[1]; [8],1.16
same,normalised cell number,[1]; [9],0.84
same,remaining activity,[2],105% (inactive)
Cc1scc2c1N(C(=O)CN1CCN(C)CC1)c1ccccc1NC2=O,red/green cell ratio (normalised),[1],1.05 (inactive)
same,normalised cell number,[1]; [8],0.88
same,normalised cell number,[1]; [9],0.92
same,remaining activity,[2],94.5% (inactive)
CSc1ccc2c(c1)C(N1CCN(C)CC1)Cc1ccccc1S2 (stereo not given),red/green cell ratio (normalised),[1],1.1 (inactive)
same,normalised cell number,[1]; [8],0.72
same,normalised cell number,[1]; [9],0.79
same,remaining activity,[2],107% (inactive)
Cc1c(N(C)CS(=O)(=O)O)c(=O)n(-c2ccccc2)n1C,red/green cell ratio (normalised),[1],1.09 (inactive)
same,normalised cell number,[1]; [8],1.23
same,normalised cell number,[1]; [9],1.35
CCCOc1ccccc1-c1nc2n[nH]nc2c(=O)[nH]1,red/green cell ratio (normalised),[1],0.95 (inactive)
same,normalised cell number,[1]; [8],1.02
same,normalised cell number,[1]; [9],0.97
same,remaining activity,[2],122% (inactive)
CCCCNc1c(C(=O)OCC)c(C)nc2c1cnn2CC,red/green cell ratio (normalised),[1],1.16 (inactive)
same,normalised cell number,[1]; [8],0.85
same,normalised cell number,[1]; [9],0.98
same,remaining activity,[2],94.8% (inactive)
COc1cc(C(=O)OCCCN2CCCN(CCCOC(=O)c3cc(OC)c(OC)c(OC)c3)CC2)cc(OC)c1OC,red/green cell ratio (normalised),[1],1.21 (inactive)
same,normalised cell number,[1]; [8],0.76
same,normalised cell number,[1]; [9],0.92
same,remaining activity,[2],90.6% (inactive)
NC(N)=NC(=O)Cc1c(Cl)cccc1Cl,red/green cell ratio (normalised),[1],0.93 (inactive)
same,normalised cell number,[1]; [8],1.04
same,normalised cell number,[1]; [9],0.96
same,remaining activity,[2],114% (inactive)
Cc1nc2sccn2c(=O)c1CCN1CCC(=C(c2ccc(F)cc2)c2ccc(F)cc2)CC1,red/green cell ratio (normalised),[1],1.18 (inactive)
same,normalised cell number,[1]; [8],1.16
same,normalised cell number,[1]; [9],1.38
same,remaining activity,[2],122% (inactive)
CCOC(=O)C1=C[C@]2(CC)CCCN3CCc4c(n1c1ccccc41)[C@@H]32,red/green cell ratio (normalised),[1],0.75 (inactive)
same,normalised cell number,[1]; [8],1.28
same,normalised cell number,[1]; [9],0.96
same,remaining activity,[2],107% (inactive)
same,AC50,[3],26.4 µM (active)
same,AC50,[4],11.8 µM (active)
same,AC50,[5],16.6 µM (active)
CS(=O)(=O)Nc1ccc([N+](=O)[O-])cc1Oc1ccccc1,red/green cell ratio (normalised),[1],0.96 (inactive)
same,normalised cell number,[1]; [8],1.05
same,normalised cell number,[1]; [9],1.01
same,remaining activity,[2],111% (inactive)
same,outcome,[6],inactive
same,outcome,[3],inactive
same,outcome,[4],inactive
same,outcome,[7],inactive
Cc1oncc1C(=O)Nc1ccc(C(F)(F)F)cc1,red/green cell ratio (normalised),[1],0.74 (inactive)
same,normalised cell number,[1]; [8],1.34
same,normalised cell number,[1]; [9],0.99
same,remaining activity,[2],91.8% (inactive)
same,outcome,[4],inactive
same,outcome,[7],inactive
COC(=O)[C@H]1[C@H]2C[C@@H]3c4[nH]c5cc(OC)ccc5c4CCN3C[C@H]2C[C@@H](OC(=O)c2cc(OC)c(OC)c(OC)c2)[C@@H]1OC,red/green cell ratio (normalised),[1],1.08 (inactive) and 1.2 (inactive)
same,normalised cell number,[1]; [8],0.87 and 1.06
same,normalised cell number,[1]; [9],0.94 and 1.27
same,remaining activity,[2],124% (inactive)
C[C@](N)(Cc1ccc(O)c(O)c1)C(=O)O,red/green cell ratio (normalised),[1],1.05 (inactive)
same,normalised cell number,[1]; [8],0.98
same,normalised cell number,[1]; [9],1.03
same,remaining activity,[2],110% (inactive)
same,outcome,[6],inactive
same,outcome,[3],inactive
same,outcome,[5],inactive
